The panel holds about 83,000 compounds, 20% with a hit somewhere; the sample as a whole holds those more often.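 Single-concentration screen, 48 h exposure, 96-well plates. Endpoint: percent growth. Below 10 = active.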 Unmarked numbers belong to inactive results. Calls of active or inactive are those of the source.
How the values were obtained:
Assay in all cases: NCI-60 one-dose screen, 48 h (100 = growth as untreated, 0 = no growth, -100 = all killed)
Details in all cases: 10 µM unless noted
T-47D breast = test system: T-47D breast
BT-549 breast = test system: BT-549 breast
MDA-MB-435 melanoma = test system: MDA-MB-435 melanoma
SW-620 colon = test system: SW-620 colon
MCF7 breast = test system: MCF7 breast
HCT-116 colon = test system: HCT-116 colon
HCC-2998 colon = test system: HCC-2998 colon
KM12 colon = test system: KM12 colon

SMILES	growth (T-47D breast)	growth (BT-549 breast)	growth (MDA-MB-435 melanoma)	growth (SW-620 colon)	growth (MCF7 breast)	growth (HCT-116 colon)	growth (HCC-2998 colon)	growth (KM12 colon)
COc1cc(/C=C2\C(=O)Nc3ccccc32)ccc1OCc1ccc(Cl)cc1	107%	109%	106%	96.6%	69.5%	86.9%	123%	99.6%
Cc1cc(C)n(C(=O)c2sc(=S)n(-c3ccccc3)c2N=Nc2c(N)n[nH]c2N)n1	117%	107%	104%	102%	96.7%	100%	110%	107%
C=C(C=O)[C@@H]1CC[C@]2(C)[C@H](CC=C3[C@H]4[C@@H](C)[C@H](C)CC[C@]4(C(=O)OC)CC[C@]32C)[C@@]1(C)CCC#N	22.4%	12%	-7.24% (active)	0.12% (active)	-20.1% (active)	-57.8% (active)	-48.8% (active)	-4.32% (active)
CC(C)c1ccc(NCc2cn(-c3ccc(C(=O)O)cc3)nc2-c2cc(C(F)(F)F)cc(C(F)(F)F)c2)cc1	71%	102%	91%	86.8%	75.3%	84%	97%	82.5%
COc1cc2nc(Cl)nc(Nc3cccc(C4=Nc5c(N)nc(N)nc5NC(c5ccc(F)cc5)C4)c3)c2cc1OC (stereo not drawn)	63.7%	78.1%	77.2%	12.7%	-5.06% (active)	-41.7% (active)	22.9%	34.1%
NC(=O)c1cccc(C#CCNC[C@H]2C[C@@H](n3ccc4c(Cl)ncnc43)[C@H](O)[C@@H]2O)c1	96.6%	102%	-89.6% (active)	104%	96.5%	104%	107%	106%
CCCC(=O)NC(c1cccnc1)c1cc(C(C)(C)C)c2cccnc2c1O (stereo not drawn)	24.1%	24.8%	30.2%	34.2%	10.9%	21.7%	51.4%	18.8%
CS(=O)(=O)c1ncc(-c2ccccc2)cn1	94.4%	93.4%	95.2%	113%	91.9%	96.9%	104%	100%
Cc1ccc(NC(=O)CNc2cc(C(N)=O)cc(F)c2C)c(Cl)c1	104%	102%	97.4%	96.8%	87.2%	96.3%	122%	99.1%
C#C[C@]1(O)CC[C@H]2[C@@H]3CC=C4c5sc(-c6ccc(C)cc6)nc5CC[C@]4(C)[C@H]3CC[C@@]21C	50.4%	47.8%	-46.4% (active)	-37.5% (active)	1.73% (active)	29.4%	62.6%	12.7%
NC(N)=Nc1ccc(Nc2cccc(Oc3ccc(Cl)c(C(F)(F)F)c3)c2)cn1	23.7%	76.2%	18.3%	-60.5% (active)	-11.2% (active)	-72.9% (active)	-33.1% (active)	-58.7% (active)
Cc1ccc2c(c1)C13C(=C2Br)CCCN1C(=O)c1ccccc13 (stereo not drawn)	86.8%	104%	54.8%	93.7%	74.3%	96.5%	113%	91.5%
NC(N)=Nc1ccc(Oc2cccc(NC(N)=Nc3ccc(I)cc3F)c2)cc1	75.3%	87.6%	85%	89.5%	63.3%	90.5%	102%	79.3%
Cc1ccc2c(c1)C(=O)/C(=C/c1cccc(F)c1)S2	101%	134%	98.1%	105%	73.7%	105%	113%	101%
NC(N)=Nc1ccc(Oc2cccc(NC(N)=Nc3ccc(I)cc3F)c2)cn1	26.1%	89.5%	68.3%	76.3%	7.64% (active)	58.2%	70.9%	47.7%
COc1cc2nc(Cl)nc(Nc3cccc(C4=Nc5c(N)nc(N)nc5NC(c5ccc6c(c5)OCO6)C4)c3)c2cc1OC (stereo not drawn)	68.9%	76.8%	88.5%	76.9%	54%	55.3%	74.6%	46.8%

SMILES	growth (T-47D breast)	growth (BT-549 breast)	growth (MDA-MB-435 melanoma)	growth (SW-620 colon)	growth (MCF7 breast)	growth (HCT-116 colon)	growth (HCC-2998 colon)	growth (KM12 colon)
COc1ccc2c(c1)Oc1nc(N)c(C#N)c(N)c1C2Sc1ccc(C)cc1 (stereo not drawn)	-31.6% (active)	68.4%	-8.09% (active)	-49.5% (active)	-77.7% (active)	-69.1% (active)	-64.2% (active)	52.5%
CN(C)CCNC(=O)c1ccc(-c2nc3ccc4[nH]ncc4c3c3c2COCC3)cc1	-7.62% (active)	-16.2% (active)	3.65% (active)	3.1% (active)	0.287% (active)	2.59% (active)	-20.8% (active)	16.4%
COc1ccc2c(c1)c(CC(=O)[Se]CC#N)c(C)n2C(=O)c1ccc(Cl)cc1	22.4%	75.9%	26.5%	-32.7% (active)	17.3%	-46.7% (active)	-4.68% (active)	-5.24% (active)
COc1cc(-c2ccc3ncnc(NCc4ccccc4)c3c2)cnc1OC	2.37% (active)	57.2%	77.1%	74.6%	27%	78.1%	73.2%	95.2%
O=C(Nc1cccc(C(F)(F)F)c1)c1cc(-c2ccc(F)cc2F)ccc1O	2.56% (active)	1.83% (active)	4.23% (active)	10.8%	2.4% (active)	3.8% (active)	15.2%	3.77% (active)
CCCCCc1ccc(S(=O)(=O)Nc2cc(-c3csc(NC(=O)CN4CCN(C)CC4)n3)ccc2N2CCN(C)CC2)cc1	-49.9% (active)	77.5%	-78.6% (active)	-55.1% (active)	-85.9% (active)	-70.9% (active)	-25.2% (active)	38.9%
N#Cc1cccc(CN2CCC3=C(C2)C(=O)N(Cc2ccc(Cl)cc2)C2=NCCCN23)c1	21.2%	64%	20.3%	36.1%	14.2%	22.5%	24.5%	38.8%
C#CCC#CCN1CCC[C@H]1C(=O)NCC(=O)OC	94.8%	-91.5% (active)	105%	113%	99.4%	104%	106%	103%
CC1(C)[C@@H](O)CC[C@]2(C)[C@H]3CC[C@@H]4[C@H]5[C@H](C(=O)/C=C\c6ccccn6)CC[C@]5(O)CC[C@@]4(C)[C@]3(C)CC[C@@H]12	59%	36%	27.4%	18.5%	31.8%	2.84% (active)	52%	30.7%
CCOC(=O)c1c(NC(=O)c2ccccc2C(F)(F)F)sc2c1CCC(=O)C2	15%	11.1%	72.6%	14.9%	78.5%	11%	65.2%	7.7% (active)
NS(=O)(=O)c1ccc(Nc2nc(Nc3ccccc3)nc3nnc(SCC(=O)NC4CCCCC4)n23)cc1	104%	104%	110%	106%	100%	99.8%	109%	102%
CCCCc1nc(/C=N/Nc2nc(Nc3ccccc3)nc(Nc3ccc(S(N)(=O)=O)cc3)n2)c(Cl)[nH]1	14.9%	47.9%	90.3%	75.1%	46.8%	90%	70.4%	103%
COc1ccc2c(c1)c(-c1cc(N)n3nc(-c4cn(C)c5ccc(OC)cc45)cc3n1)cn2C	96.2%	117%	112%	-20.6% (active)	32.5%	-4.19% (active)	114%	96.9%
O=C(Nc1ccc(Br)cc1)Nc1nc2ccc([N+](=O)[O-])cc2s1	-19% (active)	-21.5% (active)	-9.22% (active)	3.15% (active)	1.05% (active)	2.73% (active)	1.25% (active)	0.616% (active)
CCNC(=O)N1CCc2cc(OC)c(OCCc3ccc(OC)cc3)cc2C1c1ccc(Cl)cc1C (stereo not drawn)	57%	-1.91% (active)	15.9%	21.4%	16.3%	9.84% (active)	17.1%	16.5%

From PubChem BioAssay (NCI)
